Results from ChEMBL document CHEMBL1157539, “Thousands of chemical starting points for antimalarial lead identification” (Nature, 2010).

Test system: Plasmodium falciparum
Assay: GSK_TCMDC: Inhibition of Plasmodium falciparum Dd2 in whole red blood cells, using parasite LDH activity as an index of growth. Test compounds present at 2uM
Format: functional

Row | SMILES | Inhibition [%]
1 | COc1cc(CCNc2nc(NCc3ccccc3-c3ccccc3)nc(N3CCC(N)CC3)n2)ccc1O.O=C(O)C(F)(F)F | 70
2 | CN(c1ccc2c(c1)nc(NCc1ccc(F)cc1)n2C)c1ccnc(Nc2ccc(CS(C)(=O)=O)cc2)n1.Cl | 79
3 | COc1ccc2c(=NN=Cc3cccc(Cl)c3)cc(C)[nH]c2c1 | 99
4 | Cc1cccc(C)c1CNc1ccnc2cc(C#N)ccc12.Cl | 99
5 | COc1cc2ncnc(NCCc3ccccc3Cl)c2cc1OC | 11
6 | CCN(CC)CCN(Cc1ccc(-c2ccc(Br)cc2)cc1)C(=O)Cn1c(CCc2cccc(F)c2F)nc(=O)c2ccccc21.O=C(O)C(O)C(O)C(=O)O | 74
7 | Cc1cccc2nc(-c3ccc(-c4cccc(CNCc5ccc(CN)cc5)c4)s3)[nH]c12.O=C(O)C(F)(F)F | 48
8 | CC(=O)Nc1nc(C(=O)Nc2ccc(-c3cccc(-c4nc5cc(F)ccc5[nH]4)c3)cc2)cs1 | 29
9 | Cc1cc(Br)cnc1CCCCNc1cc(=O)c2ccccc2[nH]1.Cl | 64
10 | O=C(O)C(F)(F)F.c1ccc2c(c1)CN(Cc1cc3ccccc3[nH]1)CC1(CCN(Cc3c[nH]c4cnccc34)CC1)O2 | 62
11 | O=C(Nc1ccc2ccccc2c1)c1ccc(CN2CCC(Cc3ccccc3)CC2)cc1 | 10
12 | Cc1ccc(Cl)cc1N1CCN(CCCNC(=O)C2CCN(c3nc4ccccc4[nH]3)CC2)CC1 | 0
13 | O=C(O)C(F)(F)F.O=C1CCCN1CCCNCc1ccc(-c2cccc(-c3nc4cc(C(F)(F)F)ccc4[nH]3)c2)cc1 | 98
14 | CCOC(=O)/C(=N\OC(C(=O)OC(C)(C)C)c1ccccc1)c1csc(NC(c2ccccc2)(c2ccccc2)c2ccccc2)n1 (stereo not given) | 68
15 | N#Cc1cccc(NC(=O)Nc2ccc(CC(=O)N3CCc4cc(Cl)c(N5CCN(C/C=C/c6ccccc6)CC5)cc43)cc2)c1 | 61
16 | CN1CCCc2ccc(NC(=O)Nc3ccc(Cl)c(Cl)c3)cc2C1 | 22
17 | CS(=O)(=O)N1CC2(CCN(CCC(NC(=O)Nc3ccccc3)c3ccc(Cl)c(Cl)c3)CC2)c2ccccc21 (stereo not given) | 72
18 | COc1ccc2cc(-c3nc(-c4c(Cl)cccc4Cl)[nH]c3-c3ccnc(NCCC4CCCN4C)c3)ccc2c1.O=C(O)C(F)(F)F (stereo not given) | 82

Row | SMILES | Inhibition [%]
19 | CNC(=O)c1ccc2nc(C3CC3)n(CC3CCN(S(=O)(=O)c4cccc(Cl)c4)CC3)c2c1.O=C(O)C(F)(F)F | 100
20 | O=C(Nc1cccc(CN2CCCN(Cc3ccc(F)cc3)CC2)c1)c1ccc(Cl)c(Cl)c1.O=C(O)C(F)(F)F | 17
21 | CCCOc1cc(OCCC)cc(-c2cc(=O)c3ccccc3[nH]2)c1 | 96
22 | CC(=O)N(C)c1cccc(C(=O)Nc2cccc(-c3ccc(-c4nc5cc(C(F)(F)F)ccc5[nH]4)cc3)c2)c1 | 31
23 | Cc1ccc2nc(C)cc(Nc3ccccc3O)c2c1.Cl | 6
24 | c1ccc(CNc2nc(NCCc3c[nH]cn3)nc(N3CCCC4CCCCC43)n2)cc1 (stereo not given) | 100
25 | N#Cc1ccc(N2CCN(Cc3cccc(-c4cccc(-c5nc6cc(C(F)(F)F)ccc6[nH]5)c4)c3)CC2)nc1.O=C(O)C(F)(F)F | 50
26 | Cc1nc(N)nc(N)c1-c1cccc(Cl)c1 | 0
27 | O=C(Cc1ccc(NC(=O)c2ccc(O)c(-c3ccc(Cl)c(Cl)c3)c2)cc1)NCCc1ccc(Cl)c(Cl)c1 | 88
28 | CS(=O)(=O)N1CC2(CCN(CCC(NC(=O)/C=C/c3ccccc3)c3ccc(Cl)c(Cl)c3)CC2)c2ccccc21 (stereo not given) | 55
29 | O=S(=O)(c1c(Cl)cc(Cl)cc1Cl)N1CCCCC(c2ccc(Cl)cc2)=N1 | 93
30 | O=C(O)C(F)(F)F.c1ccc(CCNc2ccnc(Nc3ccc4[nH]nnc4c3)n2)cc1 | 95
31 | CS(=O)(=O)NCCCNCc1ccc(-c2ccc(-c3nc4cc(F)ccc4[nH]3)s2)cc1.O=C(O)C(F)(F)F | 30
32 | COc1cccc(C(=O)NCCc2cccc(Cl)c2)c1OCc1ccccc1 | 0
33 | CC(=O)Oc1cc(C)ccc1C1CCN(CCCCNC(=O)c2ccc(-c3ccc(C(F)(F)F)cc3)cc2)CC1 | 94
34 | Cc1ccccc1Nc1nc(NCCCO)c2ccccc2n1.Cl | 50
35 | COc1cc(C(=O)N2CCN(C(C)C)CC2)ccc1CN(C)CCCN1CCN(c2cccc(Cl)c2Cl)CC1.Cl | 87
